The text below walks through data of PubChem BioAssay (NCI).

A short description of test [1]: NCI Yeast Anticancer Drug Screen. Data for the rad50 strain (AID 155).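 Note: 0% = growth of vehicle-only cultures of the same strain.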 The conditions noted are these: S. cerevisiae rad50 strain growth inhibition, active compounds read high. The method in brief:
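Compounds were tested on a yeast strain with an engineered DNA damage repair alteration; the reported value is growth inhibition normalised to vehicle treatment.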

The nature of test [2]: NCI Yeast Anticancer Drug Screen. Data for the mec2-1 strain (AID 157). The conditions noted are these: S. cerevisiae mec2-1 strain, active compounds read high. The method in brief:
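Mutant yeast (mec2-1) grown with compound; growth inhibition relative to vehicle control reported.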

The nature of test [3]: NCI Yeast Anticancer Drug Screen. Data for the sgs1 mgt1 strain (AID 161).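 Note: 0% = growth of cultures given vehicle only.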 The conditions noted are these: S. cerevisiae sgs1 mgt1 strain, active compounds read high. In short, it runs like this:
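Percent growth inhibition was derived by comparing compound-exposed mutant yeast with vehicle-exposed cultures. The strain carries alterations in DNA damage repair.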

Test [4] is described as follows: NCI Yeast Anticancer Drug Screen. Data for the cln2 rad14 strain (AID 165).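 Note: 0% = growth equal to vehicle treated cultures.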 The conditions noted are these: S. cerevisiae cln2 rad14 strain, active compounds read high. In short, it runs like this: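 Readout is yeast growth inhibition versus vehicle-treated controls, using a strain with cln2 and rad14 alterations exposed to compound.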
Test [5] can be described thus: NCI Yeast Anticancer Drug Screen. Data for the bub3 strain (AID 167). The conditions noted are these: S. cerevisiae bub3 mutant strain, active compounds read high. In short, it runs like this:
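Growth of a checkpoint-deficient yeast mutant is measured after compound exposure. Values represent inhibition relative to vehicle.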

The nature of test [6]: NCI Yeast Anticancer Drug Screen. Data for the mlh1 rad18 strain (AID 175). As to conditions: S. cerevisiae mlh1 rad18 strain growth inhibition, active compounds read high. In short, it runs like this: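 Genetically defined yeast (DNA repair-deficient) exposed to compounds; growth inhibition determined relative to vehicle.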
Where [7] appears, read: at 5.0 µM (retest, dose inferred, filed as 0.5).
[8] abbreviates: at 50.0 µM (retest, dose inferred, filed as 5.0).

This is part of a sample that, as a whole, favours compounds with a hit. Of some 79,000 tested, about 15% had one in any assay. Unmarked numbers belong to inactive results. Activity calls are given as the source filed them. Cut-off read from the data, not from the text of the source: active = growth inhibition above about 70%; inactive = the rest.

For the molecule `C1CCC(C2CCC(N3CCCCC3)CC2)CC1` (stereo not given), the growth inhibition in test [1] (setting [7]) was 60%; in test [1] (setting [8]) it was 78% (active); in test [1] (at 50.0 µM), 85% (active); in test [2] (setting [7]), 45%; in test [2] (setting [8]) it was 77% (active); in test [2] (at 50.0 µM) it was 51.4%. Besides, the growth inhibition in test [3] (setting [7]) is 58%; in test [3] (setting [8]) it was 86% (active); in test [3] (at 50.0 µM), 82.3% (active); in test [4] (setting [7]), 63%; in test [4] (setting [8]) it was 62%; in test [4] (at 50.0 µM) it was 75.6% (active). Moreover, the growth inhibition in test [5] (setting [7]) was 63%; in test [5] (setting [8]) it was 84% (active); in test [5] (at 50.0 µM), 72.8% (active); in test [6] (setting [7]), 67%; in test [6] (setting [8]) it was 87% (active); in test [6] (at 50.0 µM) it was 79.4% (active).

Consider `CN(NC(=O)/C(=C\c1ccco1)NC(=O)c1ccccc1)c1cn[nH]c(=O)c1Cl`, for which the growth inhibition is 9% in test [1] (setting [7]); 36% in test [1] (setting [8]); 86.2% (active) in test [1] (at 50.0 µM); -9% in test [2] (setting [7]); 13% in test [2] (setting [8]); 83.4% (active) in test [2] (at 50.0 µM). The growth inhibition in test [3] (setting [7]) is -2%; in test [3] (setting [8]) it was 6%; in test [3] (at 50.0 µM), 87.8% (active); in test [4] (setting [7]) it was 7%; in test [4] (setting [8]), 13%; in test [4] (at 50.0 µM), 62.7%. For the same molecule, the growth inhibition is -10% in test [5] (setting [7]); 27% in test [5] (setting [8]); 90.6% (active) in test [5] (at 50.0 µM); -6% in test [6] (setting [7]); 47% in test [6] (setting [8]); 93.5% (active) in test [6] (at 50.0 µM).

As for `CC(=O)NC(CCC(=O)O)C(=O)O.[NH-]C1CCCCC1[NH-].[Pt+2]` (stereo not given), the growth inhibition was 96% (active) in test [1] (setting [7]); 99% (active) in test [1] (setting [8]); 99.5% (active) in test [1] (at 50.0 µM); 99% (active) in test [2] (setting [7]); 99% (active) in test [2] (setting [8]); 99.3% (active) in test [2] (at 50.0 µM). Also, the growth inhibition in test [3] (setting [7]) was 98% (active); in test [3] (setting [8]) it was 99% (active); in test [3] (at 50.0 µM) it was 100% (active); in test [4] (setting [7]), 88% (active); in test [4] (setting [8]), 98% (active); in test [4] (at 50.0 µM), 99.4% (active). Also, the growth inhibition was 99% (active) in test [5] (setting [7]); 98% (active) in test [5] (setting [8]); 99% (active) in test [5] (at 50.0 µM); 96% (active) in test [6] (setting [7]); 99% (active) in test [6] (setting [8]); 99.2% (active) in test [6] (at 50.0 µM).

`CC1(C)C(=O)C(C(Cl)(Cl)Cl)=C(Cl)C(=O)C1(Cl)Cl`: the growth inhibition in test [1] (setting [7]) is 64%; in test [1] (setting [8]) it was 97% (active); in test [1] (at 50.0 µM) it was 52.5%; in test [2] (setting [7]), 27%; in test [2] (setting [8]), 96% (active); in test [2] (at 50.0 µM), 42.1%. The growth inhibition is 38% in test [3] (setting [7]); 93% (active) in test [3] (setting [8]); 64.9% in test [3] (at 50.0 µM); 49% in test [4] (setting [7]); 89% (active) in test [4] (setting [8]); 48.8% in test [4] (at 50.0 µM). Besides, the growth inhibition was 56% in test [5] (setting [7]); 96% (active) in test [5] (setting [8]); 51.1% in test [5] (at 50.0 µM); 42% in test [6] (setting [7]); 97% (active) in test [6] (setting [8]); 67.5% in test [6] (at 50.0 µM).

As for `C=C1CC2(OC1=O)C(=O)N(C)c1ccccc12` (stereo not given), the growth inhibition in test [1] (setting [7]) was -118%; in test [1] (setting [8]), 63%; in test [1] (at 50.0 µM), 84.5% (active); in test [2] (setting [7]), -31%; in test [2] (setting [8]), 52%; in test [2] (at 50.0 µM), 87.5% (active). Also, the growth inhibition is -38% in test [3] (setting [7]); 67% in test [3] (setting [8]); 82.6% (active) in test [3] (at 50.0 µM); -49% in test [4] (setting [7]); 22% in test [4] (setting [8]); 15% in test [4] (at 50.0 µM). Also, the growth inhibition in test [5] (setting [7]) is -47%; in test [5] (setting [8]), 73% (active); in test [5] (at 50.0 µM), 88.2% (active); in test [6] (setting [7]), -111%; in test [6] (setting [8]), 71% (active); in test [6] (at 50.0 µM) it was 91.7% (active).

Take `COc1ccc(C2C(C#N)(C#N)C2(C#N)C#N)cc1`: the growth inhibition in test [1] (setting [7]) is 16%; in test [1] (setting [8]), 98% (active); in test [1] (at 50.0 µM), 63.5%; in test [2] (setting [7]), 19%; in test [2] (setting [8]), 99% (active); in test [2] (at 50.0 µM), 96.5% (active). In addition, the growth inhibition in test [3] (setting [7]) is 21%; in test [3] (setting [8]) it was 98% (active); in test [3] (at 50.0 µM), 98.3% (active); in test [4] (setting [7]), 2%; in test [4] (setting [8]), 99% (active); in test [4] (at 50.0 µM), 88% (active). Besides, the growth inhibition in test [5] (setting [7]) was 6%; in test [5] (setting [8]), 98% (active); in test [5] (at 50.0 µM), 94.8% (active); in test [6] (setting [7]), 22%; in test [6] (setting [8]), 99% (active); in test [6] (at 50.0 µM), 92.7% (active).

`O=C1c2ccccc2C(=O)c2sc(Nc3cc(Cl)ccc3Cl)nc21`: the growth inhibition in test [1] (setting [7]) is 58%; in test [1] (setting [8]) it was 98% (active); in test [1] (at 50.0 µM) it was 82.3% (active); in test [2] (setting [7]), 72% (active); in test [2] (setting [8]), 99% (active); in test [2] (at 50.0 µM), 88.2% (active). For the same molecule, the growth inhibition in test [3] (setting [7]) was 67%; in test [3] (setting [8]), 99% (active); in test [3] (at 50.0 µM) it was 88.3% (active); in test [4] (setting [7]), 52%; in test [4] (setting [8]), 97% (active); in test [4] (at 50.0 µM), 86.5% (active). The growth inhibition in test [5] (setting [7]) was 87% (active); in test [5] (setting [8]), 98% (active); in test [5] (at 50.0 µM), 83.8% (active); in test [6] (setting [7]) it was 63%; in test [6] (setting [8]) it was 98% (active); in test [6] (at 50.0 µM) it was 90.5% (active).

`Cc1[nH]nc(C(=O)N/N=C/c2ccccc2Cl)c1N=NN(C)C`: the growth inhibition in test [1] (setting [7]) was 41%; in test [1] (setting [8]), 91% (active); in test [1] (at 50.0 µM), 92.5% (active); in test [2] (setting [7]) it was 50%; in test [2] (setting [8]) it was 93% (active); in test [2] (at 50.0 µM), 92.4% (active). For the same molecule, the growth inhibition in test [3] (setting [7]) was 33%; in test [3] (setting [8]), 94% (active); in test [3] (at 50.0 µM), 91.9% (active); in test [4] (setting [7]), 5%; in test [4] (setting [8]) it was 93% (active); in test [4] (at 50.0 µM) it was 93.7% (active). The growth inhibition in test [5] (setting [7]) is 12%; in test [5] (setting [8]), 88% (active); in test [5] (at 50.0 µM), 89.7% (active); in test [6] (setting [7]), 72% (active); in test [6] (setting [8]) it was 94% (active); in test [6] (at 50.0 µM), 95.3% (active).

Take `CCOc1ccc(C=Nc2ccc(/C=C(\C)C(=O)OCCC(C)C)cc2)cc1`: the growth inhibition in test [1] (setting [7]) was 50%; in test [1] (setting [8]) it was 98% (active); in test [1] (at 50.0 µM), 97.6% (active); in test [2] (setting [7]) it was 72% (active); in test [2] (setting [8]), 99% (active); in test [2] (at 50.0 µM), 98.2% (active). Further, the growth inhibition in test [3] (setting [7]) was 85% (active); in test [3] (setting [8]) it was 99% (active); in test [3] (at 50.0 µM), 97.5% (active); in test [4] (setting [7]) it was 94% (active); in test [4] (setting [8]), 98% (active); in test [4] (at 50.0 µM), 97.2% (active). The growth inhibition in test [5] (setting [7]) was 86% (active); in test [5] (setting [8]), 97% (active); in test [5] (at 50.0 µM), 82.2% (active); in test [6] (setting [7]), 92% (active); in test [6] (setting [8]), 99% (active); in test [6] (at 50.0 µM), 98% (active).

`COC(=O)C1(C)CCc2c(ccc3cccc(OC)c23)C1=O` (stereo not given): the growth inhibition in test [1] (setting [7]) was 0%; in test [1] (setting [8]), 99% (active); in test [1] (at 50.0 µM), 1.65%; in test [2] (setting [7]), 0%; in test [2] (setting [8]), 98% (active); in test [2] (at 50.0 µM), 21%. Further, the growth inhibition in test [3] (setting [7]) was 2%; in test [3] (setting [8]) it was 98% (active); in test [3] (at 50.0 µM) it was 66.9%; in test [4] (setting [7]), -9%; in test [4] (setting [8]), 97% (active); in test [4] (at 50.0 µM), -3.75%. Also, the growth inhibition was 20% in test [5] (setting [7]); 99% (active) in test [5] (setting [8]); 86.8% (active) in test [5] (at 50.0 µM); 1% in test [6] (setting [7]); 99% (active) in test [6] (setting [8]); 44.5% in test [6] (at 50.0 µM).
